Measured values: PubChem BioAssay (NCATS)
Values joined by “and” are separate entries in the source; they are usually repeats but may differ in a detail not shown here. Equal values may be shown once. Results filed as inconclusive are left out. Values without a mark were called inactive. Active and inactive are the calls of the source. Calls follow the shape of the dose curve; as a rule, active = well fitted curve in the direction sought with a large enough effect; inconclusive = small, poorly fitted or top-dose-only effect, or another doubt; inactive = no such curve, though single readings can be large or run the other way. Where a SMILES comes first, the peptide text is derived from it. Bridges are numbered along the chain shown (N, C = ends). [ ]: non-standard residue; d: D form. The star is where a group is joined. Dab(CH2SO3H) = N[C@@H](CCNCS(=O)(=O)O)C(=O)O; X3 = CC[C@@H](C)CCCCC(=O)*; Dab = NCC[C@H](N)C(=O)O

Experiment: qHTS Assay for Identifying Gametocytocidal Compounds (AID 743244);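 as to max response: actives lower the fluorescent signal which means gametocytes are killed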
Conditions: P. falciparum 3D7 stage III-V gametocytes, alamarBlue, 72 h; max response: hits give low values
Summary of the method: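 Stage III–V gametocytes of P. falciparum 3D7 were seeded at 20,000 cells/well onto pre-dispensed compounds. After 72 h, 37 °C, 5% CO2, alamarBlue was added for another 24 h.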
% is scaled to controls: 0 for no effect and ±100 for the full control effect; potency is read from the fitted curve at half-maximal effect.

Row | Structure (SMILES) | Potency | max response
1 | C=C1CC[C@@H]2[C@](C)(CO)[C@H](O)CC[C@@]2(C)[C@@H]1C/C=C1/C(=O)OC[C@H]1O | 20 µM (active) | 
2 | CC1(C)S[C@@H]2[C@H](NC(=O)[C@@H](NC(=O)N3CCNC3=O)c3ccccc3)C(=O)N2[C@H]1C(=O)O |  | 5.13%
3 | O=C(COc1ccc(Cl)cc1)OCCNC12CC3CC(CC(C3)C1)C2 |  | -2.86%
4 | CCC1OC(=O)C[C@@H](O)[C@H](C)[C@@H](O[C@@H]2O[C@H](C)C[C@H](N(C)C)[C@H]2O)[C@@H](CC=O)C[C@@H](C)C(=O)/C=C/[C@]2(C)OC2C1C (stereo partly drawn) | 10 µM (active) | 
5 | Cc1cn([C@H]2C[C@H](O)[C@@H](CO)O2)c(=O)[nH]c1=O |  | 5.37%
6 | CO[C@@H]1[C@@H](O[C@@H]2O[C@H](C)[C@@H](O[C@H]3C[C@@](C)(O)[C@@H](OC(=O)CC(C)C)[C@H](C)O3)[C@H](N(C)C)[C@H]2O)[C@@H](CC=O)C[C@@H](C)C(=O)/C=C/C2OC2C[C@@H](C)OC(=O)C[C@H]1OC(C)=O (stereo partly drawn) | 10 µM (active) | 
7 | CCNC(=O)[C@@H]1CCCN1C(=O)[C@H](CCCN=C(N)N)NC(=O)[C@H](CC(C)C)NC(=O)[C@@H](Cc1c[nH]c2ccccc12)NC(=O)[C@H](Cc1ccc(O)cc1)NC(=O)[C@H](CO)NC(=O)[C@H](Cc1c[nH]c2ccccc12)NC(=O)[C@H](Cc1cnc[nH]1)NC(=O)[C@@H]1CCC(=O)N1 | 6.31 µM (active) | 
8 | C[C@@H]1C[C@H]2[C@@H]3CCC4=CC(=O)C=C[C@]4(C)[C@@]3(F)[C@@H](O)C[C@]2(C)[C@@]1(O)C(=O)COP(=O)(O)O |  | 10.9%
9 | COC(=O)C1=C(C#N)NC(C)=C(C(=O)OC(C)C)C1c1cccc([N+](=O)[O-])c1 (stereo not drawn) |  | 13.2%
10 | O=C(O)C[C@H](O)C[C@H](O)/C=C/c1c(C2CC2)nc2ccccc2c1-c1ccc(F)cc1 |  | 4.27%
11 | OC[C@H]1O[C@@H](OCCc2ccc(O)cc2)[C@H](O)[C@@H](O)[C@@H]1O |  | 2.01%
12 | C[C@]12C=CC(=O)C=C1CC[C@@H]1[C@@H]2[C@@H](O)C[C@@]2(C)[C@H]1CC[C@]2(O)C(=O)COC(=O)CCC(=O)O |  | -8.44%
13 | CCC(=O)NCCC1CCc2ccc3c(c21)CCO3 (stereo not drawn) |  | 12.4%
14 | COc1ccc(CCNC[C@H](O)c2ccc(O)cc2)cc1OC |  | 3.09%
15 | CC[C@@]1(O)C(=O)OCc2c1cc1n(c2=O)Cc2cc3c([N+](=O)[O-])cccc3nc2-1 |  | 2.02%
16 | CCCC(=O)Nc1ncnc2c1ncn2[C@@H]1O[C@@H]2COP(=O)(O)O[C@H]2[C@H]1OC(=O)CCC |  | -2.66%
17 | C[C@H](CCC(=O)O)[C@H]1CC[C@H]2[C@@H]3[C@H](O)C[C@@H]4C[C@H](O)CC[C@]4(C)[C@H]3CC[C@]12C |  | 11%
18 | CC(=O)OC(C)OC(=O)C(C)c1ccc(-c2ccccc2)c(F)c1 (stereo not drawn) |  | -5.75% and -9.98%
19 | COC(F)(F)C(Cl)Cl |  | 1.97%

Row | Structure (SMILES) | Potency | max response
20 | CC[N+](C)(C)Cc1ccccc1Br |  | 2.98%
21 | CC(=O)N[C@@H](CC(=O)N[C@@H](CCC(=O)O)C(=O)O)C(=O)O |  | -4.86%
22 | CCCC(=O)O[C@]1(C(=O)COC(C)=O)CC[C@H]2[C@@H]3C[C@H](F)C4=CC(=O)C=C[C@]4(C)[C@@]3(F)[C@@H](O)C[C@@]21C |  | 9.8%
23 | C#C[C@]1(O)CC[C@H]2[C@@H]3CCC4=CCCC[C@@H]4[C@H]3C(=C)C[C@@]21CC |  | -1.95%
24 | CC1=C(/C=C/C(C)=C/C=C/C(C)=C/C=C/C=C(C)/C=C/C=C(C)/C=C/C2=C(C)CCCC2(C)C)C(C)(C)CCC1 |  | -12%
25 | CC[C@@H](C)CCCCC(=O)N[C@@H](CCNCS(=O)(=O)O)C(=O)N[C@H](C(=O)N[C@@H](CCNCS(=O)(=O)O)C(=O)N[C@H]1CCNC(=O)[C@H]([C@@H](C)O)NC(=O)[C@H](CCNCS(=O)(=O)O)NC(=O)[C@H](CCNCS(=O)(=O)O)NC(=O)[C@H](CC(C)C)NC(=O)[C@@H](CC(C)C)NC(=O)[C@H](CCNCS(=O)(=O)O)NC1=O)[C@@H](C)O (X3-[Dab(CH2SO3H)]T[Dab(CH2SO3H)][Dab][Dab(CH2SO3H)][dL]L[Dab(CH2SO3H)][Dab(CH2SO3H)]T; lactam 4-C) |  | 5.78%
26 | C[C@@H]1[C@H](O)[C@@H](C)/C=C/C=C\C=C\C=C\C=C\C=C\C=C\[C@H](O[C@@H]2O[C@H](C)[C@@H](O)[C@H](N)[C@@H]2O)C[C@@H]2O[C@](O)(C[C@@H](O)C[C@@H](O)[C@H](O)CC[C@@H](O)C[C@@H](O)CC(=O)O[C@H]1C)C[C@H](O)[C@H]2C(=O)O (stereo in doubt) |  | 4.52%
27 | Nc1nc(N)c2nc(CNc3ccc(C(=O)N[C@@H](CCC(=O)O)C(=O)O)cc3)cnc2n1 |  | 13.9%
28 | OCC(S)CS (stereo not drawn) | 3.98 µM (active) | 
29 | CO[C@@H]1[C@@H](O[C@@H]2O[C@H](C)[C@@H](O[C@H]3C[C@@](C)(O)[C@@H](O)[C@H](C)O3)[C@H](N(C)C)[C@H]2O)[C@@H](CC=O)C[C@@H](C)[C@@H](O[C@@H]2CC[C@H](N(C)C)[C@@H](C)O2)/C=C/C=C/C[C@@H](C)OC(=O)C[C@H]1O |  | 23.5%
30 | COC(=O)CCC(=O)CN |  | -0.174%
31 | CCOc1ccc(N=Nc2ccc(N)cc2N)cc1 |  | 4.91%
32 | COc1cc([C@@H]2c3cc4c(cc3[C@@H](O[C@@H]3O[C@@H]5CO[C@@H](C)O[C@H]5[C@H](O)[C@H]3O)[C@H]3COC(=O)[C@H]23)OCO4)cc(OC)c1O |  | -3.58%
33 | NCc1ccccc1CC(=O)N[C@@H]1C(=O)N2C(C(=O)O)=C(CSc3nnnn3CC(=O)O)CS[C@H]12 |  | 5.62%
34 | COc1ccc(C[C@@H](C)NC[C@H](O)c2ccc(O)c(NC=O)c2)cc1 |  | 19.6%
35 | CCC(=O)NS(=O)(=O)c1ccc(-c2c(-c3ccccc3)noc2C)cc1 |  | 39.9%
36 | CC[C@@H](C(=O)[C@@H](C)[C@@H](O)[C@H](C)CCc1ccc(C)c(O)c1C(=O)O)[C@H]1O[C@](CC)([C@H]2CC[C@](O)(CC)[C@H](C)O2)C[C@@H]1C | 7.08 µM (active) | 
37 | C=C(NC(=O)C(=C)NC(=O)c1csc(C2=N[C@@H]3c4csc(n4)[C@H]4NC(=O)c5csc(n5)[C@H]([C@](C)(O)[C@@H](C)O)NC(=O)[C@H]5CSC(=N5)C(=CC)NC(=O)C([C@@H](C)O)NC(=O)c5csc(n5)[C@]3(CC2)NC(=O)[C@H](C)NC(=O)C(=C)NC(=O)[C@H](C)NC(=O)C([C@@H](C)CC)NC2C=Cc3c([C@H](C)O)cc(nc3C2O)C(=O)O[C@@H]4C)n1)C(N)=O (stereo partly drawn) | 11.2 µM (active) | 
38 | CCCCC(C)(O)C/C=C/[C@H]1[C@H](O)CC(=O)[C@@H]1CCCCCCC(=O)OC (stereo partly drawn) |  | -1.16%
